Activity calls are given as the source filed them.
Tests used:
[1] = small molecules captured by biotinylated probe aFSTL3 – biochemical, small-molecule microarray, fluorescence 635/667, stem cell growth factor project, primary screen (AID 1064); conditions: higher = more signal;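 also: measures binding of the biotinylated anti-FSTL3 antibody to printed compounds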
[2] = binders from COS7 lysate, DM2A8 probe, primary screen, torsin A project, cell lysate, small-molecule microarray, fluorescence 635/667 (AID 1065); conditions: higher = more signal, COS7 lysate expressing mutant human TOR1A
[3] = small molecules captured by biotinylated probe aFGF2 – biochemical, small-molecule microarray, fluorescence 635/667, stem cell growth factor project, primary screen (AID 1067); conditions: higher = more signal;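 also: measures binding of biotinylated aFGF2 protein to printed compounds on slides; z-score merges feature fluorescence and signal-to-noise across triplicate slides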
[4] = small molecules captured by biotinylated probe aFGF10 – biochemical, small-molecule microarray, fluorescence 635/667, stem cell growth factor project, primary screen (AID 1071); conditions: higher = more signal;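 also: score merges 667 nm spot intensity and signal to noise from triplicate slides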
[5] = biological target: Neurogenic locus notch homolog protein 2 (Homo sapiens) (UniProt Q04721); assay: small molecules binding Notch2 protein – biochemical, small-molecule microarray, 635 nm fluorescence, stem cell growth factors, primary screen (AID 1073); conditions: higher = more signal
Chain of Neurogenic locus notch homolog protein 2 (Homo sapiens) (Q04721 whole entry, looked up, canonical isoform): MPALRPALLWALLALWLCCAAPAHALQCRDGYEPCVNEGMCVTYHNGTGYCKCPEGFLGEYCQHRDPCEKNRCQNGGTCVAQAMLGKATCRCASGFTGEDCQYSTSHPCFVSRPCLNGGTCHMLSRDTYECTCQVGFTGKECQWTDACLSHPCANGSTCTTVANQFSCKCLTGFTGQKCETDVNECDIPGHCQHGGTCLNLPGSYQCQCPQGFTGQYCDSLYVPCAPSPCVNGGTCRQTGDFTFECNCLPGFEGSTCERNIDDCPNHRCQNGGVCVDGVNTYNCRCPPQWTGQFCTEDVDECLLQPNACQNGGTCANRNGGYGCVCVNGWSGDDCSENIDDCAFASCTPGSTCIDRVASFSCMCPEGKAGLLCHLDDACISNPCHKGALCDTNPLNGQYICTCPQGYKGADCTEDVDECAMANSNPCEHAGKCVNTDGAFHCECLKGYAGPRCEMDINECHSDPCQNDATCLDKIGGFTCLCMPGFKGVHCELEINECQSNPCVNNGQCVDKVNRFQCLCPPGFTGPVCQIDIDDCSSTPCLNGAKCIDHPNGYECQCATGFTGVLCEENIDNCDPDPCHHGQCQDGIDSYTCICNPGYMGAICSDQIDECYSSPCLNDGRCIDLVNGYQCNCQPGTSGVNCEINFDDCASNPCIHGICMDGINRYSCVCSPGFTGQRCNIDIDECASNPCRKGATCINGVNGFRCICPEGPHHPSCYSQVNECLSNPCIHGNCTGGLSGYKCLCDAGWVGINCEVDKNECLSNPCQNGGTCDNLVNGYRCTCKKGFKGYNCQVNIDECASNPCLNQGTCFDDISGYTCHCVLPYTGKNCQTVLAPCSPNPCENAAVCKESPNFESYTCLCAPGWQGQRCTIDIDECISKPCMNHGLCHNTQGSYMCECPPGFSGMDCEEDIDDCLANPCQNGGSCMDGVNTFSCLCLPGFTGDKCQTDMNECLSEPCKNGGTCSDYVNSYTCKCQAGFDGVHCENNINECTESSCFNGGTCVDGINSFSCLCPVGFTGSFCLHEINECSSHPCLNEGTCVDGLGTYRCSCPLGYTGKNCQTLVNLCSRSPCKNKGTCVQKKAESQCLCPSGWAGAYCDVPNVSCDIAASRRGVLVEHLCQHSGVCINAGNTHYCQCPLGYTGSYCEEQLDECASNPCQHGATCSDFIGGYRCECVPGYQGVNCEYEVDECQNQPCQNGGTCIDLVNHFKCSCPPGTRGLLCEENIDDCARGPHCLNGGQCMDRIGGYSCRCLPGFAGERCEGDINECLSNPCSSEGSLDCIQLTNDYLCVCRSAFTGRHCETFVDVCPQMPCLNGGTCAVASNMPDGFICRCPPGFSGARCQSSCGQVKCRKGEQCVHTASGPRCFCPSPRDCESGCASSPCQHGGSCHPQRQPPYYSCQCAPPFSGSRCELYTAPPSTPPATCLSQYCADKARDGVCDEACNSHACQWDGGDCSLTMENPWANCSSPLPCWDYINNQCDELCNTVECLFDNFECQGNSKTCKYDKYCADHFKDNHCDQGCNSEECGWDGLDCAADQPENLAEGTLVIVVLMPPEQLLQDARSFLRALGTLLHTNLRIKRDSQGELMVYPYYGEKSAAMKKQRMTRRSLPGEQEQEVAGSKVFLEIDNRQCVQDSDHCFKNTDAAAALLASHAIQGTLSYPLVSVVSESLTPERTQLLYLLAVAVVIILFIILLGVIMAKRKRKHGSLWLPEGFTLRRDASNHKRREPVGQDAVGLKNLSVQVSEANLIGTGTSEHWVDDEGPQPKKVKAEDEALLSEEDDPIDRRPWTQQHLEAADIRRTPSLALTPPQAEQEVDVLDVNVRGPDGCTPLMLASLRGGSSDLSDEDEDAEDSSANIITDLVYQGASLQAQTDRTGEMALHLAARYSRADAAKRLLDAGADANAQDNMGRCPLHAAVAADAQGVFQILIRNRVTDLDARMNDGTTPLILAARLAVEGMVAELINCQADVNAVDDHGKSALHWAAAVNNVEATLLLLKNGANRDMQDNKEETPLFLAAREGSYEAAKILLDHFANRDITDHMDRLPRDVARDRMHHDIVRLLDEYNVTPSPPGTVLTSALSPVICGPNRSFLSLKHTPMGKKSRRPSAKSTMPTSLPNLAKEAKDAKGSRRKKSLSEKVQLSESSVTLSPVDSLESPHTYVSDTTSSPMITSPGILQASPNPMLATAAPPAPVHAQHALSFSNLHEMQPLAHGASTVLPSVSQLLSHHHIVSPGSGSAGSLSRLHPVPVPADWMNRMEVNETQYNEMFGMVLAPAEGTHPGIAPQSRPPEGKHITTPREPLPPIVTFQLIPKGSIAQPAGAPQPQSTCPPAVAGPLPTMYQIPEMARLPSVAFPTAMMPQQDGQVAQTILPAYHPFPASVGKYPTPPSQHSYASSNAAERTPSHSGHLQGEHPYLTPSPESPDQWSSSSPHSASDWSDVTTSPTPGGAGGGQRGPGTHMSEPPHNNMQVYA

[6] = biological target: Pro-neuregulin-1, membrane-bound isoform (Homo sapiens) (UniProt Q02297); assay: small molecules binding neuregulin-1 protein – biochemical, small-molecule microarray, fluorescence 635/667, psychiatric disease protein project, primary screen (AID 1075); conditions: NRG1 binding, 635 nm fluorescence, higher = more signal;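 also: score combines 667 nm spot fluorescence with signal to noise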
Chain of Pro-neuregulin-1, membrane-bound isoform (Homo sapiens) (Q02297 whole entry, looked up, the tested form may be a part, canonical isoform): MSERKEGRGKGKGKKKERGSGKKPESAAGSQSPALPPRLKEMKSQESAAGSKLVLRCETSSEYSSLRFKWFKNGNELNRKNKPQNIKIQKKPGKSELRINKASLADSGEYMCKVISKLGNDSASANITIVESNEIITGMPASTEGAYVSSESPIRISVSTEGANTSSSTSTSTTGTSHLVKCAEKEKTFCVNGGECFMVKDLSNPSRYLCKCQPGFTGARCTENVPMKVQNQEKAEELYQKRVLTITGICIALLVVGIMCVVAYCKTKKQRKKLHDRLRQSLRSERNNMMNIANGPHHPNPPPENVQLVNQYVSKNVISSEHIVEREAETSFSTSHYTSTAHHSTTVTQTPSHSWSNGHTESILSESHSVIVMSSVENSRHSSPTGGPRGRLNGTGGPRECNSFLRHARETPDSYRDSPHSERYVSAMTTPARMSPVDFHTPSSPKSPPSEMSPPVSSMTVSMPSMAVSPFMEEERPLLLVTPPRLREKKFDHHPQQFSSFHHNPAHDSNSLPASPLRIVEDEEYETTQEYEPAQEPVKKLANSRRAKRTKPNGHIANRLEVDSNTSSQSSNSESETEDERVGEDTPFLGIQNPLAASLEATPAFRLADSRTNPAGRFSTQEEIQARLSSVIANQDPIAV

[7] = system: Neuregulin-1 EGF-like domain; assay: small molecules binding NRG1 EGF domain – biochemical, small-molecule microarray, 635 nm fluorescence, primary screen (AID 1081); conditions: higher = more signal;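 also: binding of the protein to compounds printed on small-molecule microarray slides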
[8] = FRG1 expression reporter modulators in myotubes – cell-based, C2C12 myotubes, firefly/Renilla luciferase, luminescence, FRG1 inhibition for FSHD, primary screen (AID 1084); conditions: FRG1 promoter luciferase, higher = more signal, called active from +8 up or from −8 down
[9] = small molecules captured by biotinylated probe aFST – biochemical, small-molecule microarray, fluorescence 635/667, stem cell growth factor project, primary screen (AID 1086); conditions: higher = more signal;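 also: score merges 667 nm fluorescence with signal-to-noise of each printed compound spot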
[10] = binders of probe aHhip on microarray, primary screen, stem cell growth factor project, biochemical, small-molecule microarray, fluorescence 635/667 (AID 1087); conditions: higher = more signal;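 also: score merges spot fluorescence at 667nm with spot signal to noise ratio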
[11] = system: PRMT1 (protein arginine N-methyltransferase 1); assay: small molecules binding arginine methyltransferase PRMT1 – biochemical, small-molecule microarray, 635 nm fluorescence, primary screen (AID 1088); conditions: higher = more signal;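 also: binding of Prmt1 protein to compounds spotted on small-molecule microarray slides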
[12] = growth effects on S. cerevisiae YJM789 – YJM789 clinical isolate, OD600, 24 h, basal, primary screen (AID 1089); conditions: higher = more signal, called active from +8 up or from −8 down;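 also: growth of clinical yeast isolate S. cerevisiae YJM 789 seeded 1000 cells per well; test concentration not given here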
[13] = S. pombe growth modifiers, basal conditions – strain 972, OD600, 24 h, no modulator, primary screen (AID 1090);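 also: basal condition with compound alone and no growth modifier present; test concentration not given here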; conditions: S. pombe 972 growth, higher = more signal, called active from +8 up or from −8 down
[14] = budding yeast growth modifiers under rapamycin – strain BY4716, OD600, 96 h, primary screen (AID 1091); also: test concentration not given here; conditions: S. cerevisiae BY4716 + rapamycin, higher = more signal, called active from +8 up or from −8 down
[15] = biological target: Torsin-1A-interacting protein 2 (Homo sapiens) (UniProt Q8NFQ8); assay: small molecules binding lysate-expressed LULL1 – cell lysate, human LULL1 lysate, 635/667 nm fluorescence, primary screen (AID 1092); conditions: small-molecule microarray, hLULL1 lysate binding, 635 nm fluorescence; higher = more signal;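 also: probe is lysate of COS7 cells overexpressing human LULL1; score merges per-feature 667 nm fluorescence with signal-to-noise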
Chain of Torsin-1A-interacting protein 2 (Homo sapiens) (Q8NFQ8 whole entry, looked up): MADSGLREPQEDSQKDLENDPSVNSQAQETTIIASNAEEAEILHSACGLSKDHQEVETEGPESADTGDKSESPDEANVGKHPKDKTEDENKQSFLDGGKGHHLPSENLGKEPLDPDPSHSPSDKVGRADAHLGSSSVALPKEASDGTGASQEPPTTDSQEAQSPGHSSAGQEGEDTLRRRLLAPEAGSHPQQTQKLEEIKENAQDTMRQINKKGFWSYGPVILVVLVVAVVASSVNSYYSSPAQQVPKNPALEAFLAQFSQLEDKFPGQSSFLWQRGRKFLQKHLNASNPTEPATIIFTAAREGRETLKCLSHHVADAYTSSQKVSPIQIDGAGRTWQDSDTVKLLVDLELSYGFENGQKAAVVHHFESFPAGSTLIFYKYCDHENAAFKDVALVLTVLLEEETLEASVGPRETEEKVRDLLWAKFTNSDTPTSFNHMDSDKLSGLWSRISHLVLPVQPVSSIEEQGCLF

[16] = optical density change of DRC41 E. coli – strain DRC41, OD650, 24 h, E. coli filamentation project, primary screen (AID 1093);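 also: MC1000 strain lacking acrAB efflux and sulA so SOS filamentation is blocked; test concentration not given here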; conditions: E. coli DRC41 growth, higher = more signal, called active from +8 up or from −8 down
[17] = probe aLefty2 binding to arrayed compounds – biochemical, biotinylated probe, 635/667 nm fluorescence, primary screen (AID 1094); conditions: small-molecule microarray, higher = more signal;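 also: score merges spot fluorescence near 667 nm with spot signal-to-noise ratio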
[18] = system: Noggin (protein binding on small-molecule microarray); assay: small molecules binding Noggin protein – biochemical, 635/667 nm fluorescence, primary screen (AID 1095); conditions: 635 nm fluorescence, higher = more signal;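 also: score merges 667 nm feature fluorescence with signal to noise over triplicate slides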
[19] = biological target: Neurogenic locus notch homolog protein 3 (Homo sapiens) (UniProt Q9UM47); assay: small molecules binding NOTCH3 protein – biochemical, 635/667 nm fluorescence, primary screen (AID 1096); conditions: small-molecule microarray, 635 nm fluorescence, higher = more signal
[20] = probe aEGFR binding to arrayed compounds – biochemical, biotinylated probe, 635/667 nm fluorescence, primary screen (AID 1097); conditions: small-molecule microarray, higher = more signal;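 also: probe is a biotinylated anti-EGFR antibody binding compounds printed on slides; score combines fluorescence near 667 nm and signal to noise of each spot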

Row | Compound | composite z-score [1] | composite z-score [2] | composite z-score [3] | composite z-score [4] | composite z-score [5] | composite z-score [6] | composite z-score [7] | z-score [8] | composite z-score [9] | composite z-score [10] | composite z-score [11] | z-score [12] | z-score [13] | z-score [14] | composite z-score [15] | z-score [16] | composite z-score [17] | composite z-score [18] | composite z-score [19] | composite z-score [20]
1 | O=c1n(Cc2cc3c(cc2Cl)OCO3)c(=O)n2n1CC[C@@H]1C(=NOCc3ccccc3)[C@H]3O[C@H]3[C@@H](O)[C@@H]12 | -0.381 | 0.188 | -0.14 | 0.47 | 0.589 | 0.114 | 0.428 | -0.611 (inactive) | 0.764 | -0.0645 | 0.499 | -1.97 (inactive) | -1.25 (inactive) | -0.756 (inactive) | -0.056 | -0.363 (inactive) | -0.0963 | 0.498 | 0.68 | -0.0371
2 | COc1ccc(COC(=O)NN=C2C[C@@H](O)[C@@H](O)[C@@H]3[C@@H]4C(=O)N(Cc5ccccc5)C(=O)[C@@H]4CC[C@H]23)cc1 | 1.51 | 0.111 | -0.0574 | 0.009 | -0.234 | -0.318 | -0.411 | 0.319 (inactive) | 1.39 | -0.284 | 0.413 | -0.457 (inactive) | -0.619 (inactive) | -1.17 (inactive) | 0.739 | -0.289 (inactive) | 0.287 | -1.24 | -0.0524 | -0.13
3 | C#CCCCON=C1[C@H]2CCn3c(=O)n(-c4ccccc4)c(=O)n3[C@H]2[C@H](O)[C@@H]2O[C@H]12 | -0.306 | 0.0575 | -0.24 | 0.201 | 0.47 | -0.0335 | 0.478 | -1.91 (inactive) | 0.212 | -0.134 | 0.192 | -1.65 (inactive) | -0.813 (inactive) | -0.864 (inactive) | 0.463 | -0.623 (inactive) | -0.202 | 0.422 | 0.496 | -0.0938
4 | CC[C@@H](c1ccccc1)n1c(=O)n2n(c1=O)[C@H]1[C@H](O)[C@@H]3O[C@@H]3C(=NOC[C@@H](O)COCc3ccco3)[C@H]1CC2 | -0.437 | 0.615 | -0.116 | 0.25 | -1.17 | -0.552 | 0.727 | 0.0269 (inactive) | -0.113 | -0.741 | -0.862 | -0.697 (inactive) | -0.552 (inactive) | -0.624 (inactive) | -1.1 | 0.568 (inactive) | -0.215 | 0.0447 | -0.979 | -0.185
5 | CC(CCC(=O)OC[C@H]1O[C@H](C#Cc2ccccc2)C=C[C@@H]1Oc1ccc(C)cc1)=NO[C@H](C)c1cn([C@H](CO)Cc2ccccc2)nn1 | -0.544 | -0.0618 | -0.122 | 0.191 | 0.369 | 0.527 | 0.529 | 0.546 (inactive) | 0.337 | -0.211 | 1.05 | 1.62 (inactive) | -0.372 (inactive) | 1.31 (inactive) | 1.05 | 0.171 (inactive) | -0.239 | 0.689 | 0.695 | -0.17
6 | CC(=O)OC[C@H]1OC(ON=CC[C@@H]2C=C[C@H](OC(C)=O)[C@@H](COC(C)=O)O2)[C@H](OC(C)=O)[C@@H](OC(C)=O)[C@@H]1OC(C)=O (stereo not given in full) | -0.314 | 0.585 | -0.076 | 0.398 | 0.94 | -0.555 | -0.595 | -0.0946 (inactive) | 0.52 | 0.0972 | 1.4 | -0.763 (inactive) | 0.17 (inactive) | -0.64 (inactive) | 0.828 | -0.16 (inactive) | 0.106 | 0.612 | 0.448 | 0.145
7 | CCOC(=O)[C@H](CC(C)C)NC(=O)CCC1CC(OC(=O)NCc2ccc3c(c2)OCO3)CC2(CCCC(COC(=O)NCc3cccc(C(F)(F)F)c3)O2)O1 (stereo not given in full) | -0.109 | -0.249 | -0.0841 | 0.371 | 0.421 | 0.0839 | 0.445 | 0.31 (inactive) | 0.0884 | -0.0994 | 0.312 | 0.518 (inactive) | 0.486 (inactive) | 1.29 (inactive) | 0.851 | -0.772 (inactive) | -0.154 | 0.184 | 0.082 | -0.171
8 | CC(=O)OC[C@H]1O[C@H](CC=NO[C@H](C)c2cn([C@H](CO)Cc3ccccc3)nn2)C=C[C@@H]1OC(C)=O | -0.789 | 0.379 | -0.087 | 0.541 | 0.911 | 1.33 | 0.711 | 0.235 (inactive) | 0.246 | -0.201 | 1.34 | 1.36 (inactive) | 1.34 (inactive) | 1.4 (inactive) | 1.06 | 0.655 (inactive) | -0.0998 | 0.61 | 1 | 0.009
9 | CC(CCN1CCCCc2nc(C)c(C)cc21)=NOC[C@@H](O)COCc1ccco1 | -0.471 | 2.6 | -0.242 | 0.0106 | 0.296 | -1.03 | 0.298 | -0.0255 (inactive) | 0.193 | 0.259 | 1.3 | -1.35 (inactive) | 0.527 (inactive) | -0.119 (inactive) | -0.58 | 0.742 (inactive) | -0.0042 | 1.21 | 0.876 | 0.592

— PubChem BioAssay
